Bioassay records from PubChem.
This excerpt belongs to a sample that is enriched for hits.
IDE exosite FP – exo-site inhibitors of human insulin-degrading enzyme; P14735; purified IDE, FL-6b probe fluorescence polarization; stronger effect = lower value; z-score at 20 µM; 6.3% of 17,000 active;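 active means z-score of -3 or lower, meaning strong loss of probe binding signal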;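 further: His-tagged human IDE residues 42-1019 made in E. coli with 30 nM FL-6b probe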
* = called active by the depositor; ! = a repeat was not active.

Cc1ccccc1-c1ccc([C@H]2[C@H](CO)N3C(=O)CN(C(=O)c4ccncc4)C[C@@H]23)cc1 was read as IDE exosite FP -7.39*.
Screening COc1ccccc1C#Cc1ccc([C@@H]2[C@@H](CO)N3CCCCN(C(=O)C4CCC4)C[C@@H]23)cc1 returned IDE exosite FP -8.97*.
For CC(C)N(C[C@H]1N[C@H](CO)[C@@H]1c1ccccc1)C(=O)CN1CCOCC1 the results were IDE exosite FP 7.15.
`Cc1ccccc1S(=O)(=O)N1[C@H](CO)[C@@H](c2ccccc2)[C@@H]1C#N` gave IDE exosite FP 3.7.
CCS(=O)(=O)N1CC(=O)N2[C@H](CO)[C@@H](c3ccc(C#CC4CC4)cc3)[C@@H]2C1 was read as IDE exosite FP -2.72.
Screening N#C[C@H]1[C@H](c2ccc(C#Cc3ccccc3F)cc2)[C@H](CO)N1C(=O)C1CC1 returned IDE exosite FP -1.25.
For COCC(=O)NC[C@H]1[C@H](c2ccc(-c3ccccc3)cc2)[C@H](CO)N1C(C)=O the results were IDE exosite FP 2.4.
For O=C(NC[C@@H]1[C@@H](c2ccccc2)[C@@H](CO)N1Cc1cccnc1)C1CCCCC1 the results were IDE exosite FP 0.913.
Screening O=C(CN1CCOCC1)N1CCCCN2[C@H](C1)[C@H](c1ccc(-c3ccccc3)cc1)[C@@H]2CO returned IDE exosite FP 0.9.
`COc1ccc(C#Cc2ccc([C@@H]3[C@@H](CO)N4CCCCN(Cc5ccncc5)C[C@H]34)cc2)cc1` gave IDE exosite FP -0.629.
`C/C=C/c1ccc([C@H]2[C@@H](CO)N3C(=O)CN(C(=O)c4ccc(F)cc4)C[C@@H]23)cc1` gave IDE exosite FP 0.172.
`Cc1cccc(-c2ccc([C@@H]3[C@@H]4CN(C(=O)CN(C)C)C[C@H]3N4)cc2)c1` gave IDE exosite FP 0.219.
COc1cccc(-c2ccc([C@H]3[C@@H](C#N)N(C(=O)c4ccccn4)[C@H]3CO)cc2)c1 was read as IDE exosite FP -3.77*.
Screening O=C(CC1CC1)N1CC(=O)N2[C@@H](CO)[C@@H](c3ccc(C#Cc4cccc(F)c4)cc3)[C@@H]2C1 returned IDE exosite FP -0.608.
`COc1ccc(C#Cc2ccc3c(c2)[C@H]2[C@H](CCN2S(=O)(=O)c2ccccc2C)[C@@H](CO)N3C)cc1` gave IDE exosite FP 1.22.
COc1cccc(-c2ccc([C@@H]3[C@@H](CO)N4CCCCN(Cc5cncnc5)C[C@H]34)cc2)c1 was read as IDE exosite FP 0.317.
O=C(c1cccnc1)N1CC(=O)N2[C@@H](CO)[C@@H](c3ccc(-c4ccccc4F)cc3)[C@@H]2C1 was read as IDE exosite FP 0.484.
O=C(NC1CCCCC1)N1CC(=O)N2[C@H](CO)[C@H](c3ccc(-c4cccc(F)c4)cc3)[C@@H]2C1 was read as IDE exosite FP -0.0284.
For COc1ccc2c3c([nH]c2c1)[C@H](CO)N(Cc1ccc2c(c1)OCO2)CC31CCN(C(=O)Nc2c(C)noc2C)CC1 the results were IDE exosite FP -0.217.
`CN(C)C(=O)C[C@H]1C[C@@H]2c3cc(NC(=O)Nc4ccc(F)cc4)ccc3O[C@@H]2[C@@H](CO)O1` gave IDE exosite FP -0.603.
For O=C(NC1CCCCC1)N1CC(=O)N2[C@H](CO)[C@@H](c3ccc(/C=C/c4ccccc4)cc3)[C@@H]2C1 the results were IDE exosite FP -3.61*.
For CC(=O)N(C[C@@H]1N[C@@H](CO)[C@H]1c1ccc(-c2ccc(F)cc2)cc1)C(C)C the results were IDE exosite FP 2.31.
CCC(=O)N1CC(=O)N2[C@H](C1)[C@@H](c1ccc(C#CCc3ccccc3)cc1)[C@@H]2CO was read as IDE exosite FP -2.54.
For C[C@@H]1CC=CC[C@H](c2ccc3c(c2)OCO3)NC(=O)[C@H](C)N(C)C(=O)c2ccccc2O1 (mixture of isomers) the results were IDE exosite FP -0.332.
Screening CCc1cnc(N2[C@H](C#N)[C@H](c3ccc(C#CC(C)C)cc3)[C@H]2CO)s1 returned IDE exosite FP 5.5.
`COc1ccc(S(=O)(=O)N2CCCCN3[C@H](CO)[C@@H](c4ccc(-c5cccnc5)cc4)[C@H]3C2)cc1` gave IDE exosite FP 0.294.
Screening CN(C)CC#Cc1ccc([C@@H]2[C@@H](CO)N3CCCCN(C(=O)C4CCC4)C[C@H]23)cc1 returned IDE exosite FP 0.611.
Screening O=C(C1CCOCC1)N1CC(=O)N2[C@H](CO)[C@H](c3ccc(C#CC4CC4)cc3)[C@H]2C1 returned IDE exosite FP -1.16.
CCS(=O)(=O)Nc1ccc2c(c1)C(=O)N(C)[C@@H]1CC[C@@H](CC(=O)NCCCN3CCOCC3)O[C@H]1CO2 was read as IDE exosite FP -0.591.
Screening Cc1ccc(S(=O)(=O)Nc2ccc3c(c2)C(=O)N([C@@H](C)CO)C[C@@H](C)[C@@H](CN(C)S(=O)(=O)c2cccs2)OCCCC[C@@H](C)O3)cc1 returned IDE exosite FP 0.496.
`N#C[C@@H]1[C@H](c2ccccc2-c2ccccc2F)[C@H](CO)N1C(=O)C1CCOCC1` gave IDE exosite FP -0.0697.
Screening CCCC#Cc1ccc([C@H]2[C@@H](CO)N3C(=O)CN(C(=O)NC4CCCC4)C[C@@H]23)cc1 returned IDE exosite FP 0.0949.
`O=C(c1ccc2c(c1)OCO2)N1CC(=O)N2[C@H](CO)[C@H](c3ccc(C#CCC4CCCC4)cc3)[C@@H]2C1` gave IDE exosite FP 4.15.
CS(=O)(=O)N1CC(=O)N2[C@H](C1)[C@@H](c1ccc(Br)cc1)[C@@H]2CO was read as IDE exosite FP -1.04.
`Cc1ccccc1-c1ccc([C@H]2[C@H](CO)N3CCCCN(S(=O)(=O)c4cn(C)cn4)C[C@@H]23)cc1` gave IDE exosite FP -7.09*.
Screening O=C(NC1CCCCC1)N1CC(=O)N2[C@@H](CO)[C@H](c3ccc(-c4cccc(F)c4)cc3)[C@@H]2C1 returned IDE exosite FP -1.22.
For COc1ccccc1-c1ccc([C@H]2[C@H]3CN(C(=O)c4ccncc4)CCCCN3[C@H]2CO)cc1 the results were IDE exosite FP 0.953.
`COCC#Cc1ccc([C@H]2[C@@H](CO)N3CCCCN(C(=O)CN(C)C)C[C@H]23)cc1` gave IDE exosite FP 1.07.
Screening N#C[C@H]1[C@@H](c2ccccc2-c2ccccc2)[C@@H](CO)N1C(=O)NC1CCCC1 returned IDE exosite FP 0.257.
Screening C/C=C/c1ccc([C@H]2[C@H]3CN(C(=O)Cc4cccnc4)CC(=O)N3[C@H]2CO)cc1 returned IDE exosite FP -0.491.
`C/C=C/c1ccc([C@H]2[C@@H](CO)N3CCCCN(C(=O)Nc4ccccc4F)C[C@@H]23)cc1` gave IDE exosite FP -0.836.
`COc1ccccc1CN1C[C@@H]2N[C@H](C1)C2c1ccc(-c2cccc(C#N)c2)cc1` (stereo partly drawn) gave IDE exosite FP -3.98*!.
CC(=O)N1CCCCN2[C@H](CO)[C@H](c3ccc(-c4ccc(C)cc4)cc3)[C@@H]2C1 was read as IDE exosite FP 0.446.
For O=C(Nc1cccc(F)c1)N1C[C@H]2[C@@H](c3ccccc31)[C@H](CO)N2C(=O)Cc1ccccn1 the results were IDE exosite FP 0.0849.
COc1ccccc1C#Cc1ccc([C@@H]2[C@H]3CN(C(=O)C4CCC4)CCCCN3[C@H]2CO)cc1 was read as IDE exosite FP -6.82*.
